Results filed as inconclusive are left out. Calls of active or inactive are those of the source. Unless noted, the call rests on the fitted dose curve.
Legend:
[1] = qHTS assay to identify small molecule agonists of the peroxisome proliferator-activated receptor delta (PPARd) signaling pathway - cell viability counter screen (AID 743211; active means well fitted curve in the direction sought with a large enough effect in the repeat runs; an effect the other way counts as inactive or inconclusive; further: on the % scale 0 is the no-effect control and ±100 the full control effect; nearly all actives have a fitted effect of over 55% in size)
In short: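 Read-out: CellTiter-Glo luminescence, 30 min RT, measured in the same wells as the beta-lactamase reporter. Cells: GeneBLAzer PPAR delta UAS-bla HEK293H, 3000 cells/well, compound exposure 17 h at 37C.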

[2] = biological target: Peroxisome proliferator-activated receptor delta (Homo sapiens) (UniProt Q03181); experiment: qHTS assay to identify small molecule agonists of the peroxisome proliferator-activated receptor delta (PPARd) signaling pathway (AID 743212); further: on the % scale 0 is the no-effect control and ±100 the full control effect
In short: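 HEK293H PPARd-bla cells; 5 h preincubation 37 C/5% CO2; compound (DMSO) 37 C; LiveBLAzer B/G FRET substrate 2 h RT; fluorescence intensity.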

[3] = qHTS assay to identify small molecule antagonists of the peroxisome proliferator-activated receptor delta (PPARd) signaling pathway - cell viability counter screen (AID 743213; active means well fitted curve in the direction sought with a large enough effect in the repeat runs; an effect the other way counts as inactive or inconclusive; further: on the % scale 0 is the no-effect control and ±100 the full control effect; nearly all actives have a fitted effect of over 50% in size)
In short: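 Agonist-stimulated (L165041, 300 nM final) HEK293H PPARd UAS-bla cells are exposed to compounds for 17 h at 37 C, and ATP-based luminescence (CellTiter-Glo) from the same wells reports cytotoxicity.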

[4] = biological target: Peroxisome proliferator-activated receptor delta (Homo sapiens) (UniProt Q03181); experiment: qHTS assay to identify small molecule antagonists of the peroxisome proliferator-activated receptor delta (PPARd) signaling pathway (AID 743215; active means well fitted inhibition curve with a large enough effect in the signal ratio in the repeat runs, not every such curve was filed as active; the % refers to the signal ratio; further: series mostly up to about 62 µM; on the % scale 0 is the no-effect control and ±100 the full control effect)
In short: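 PPARd UAS-bla HEK293H cells were pre-incubated 5 h at 37 C, then given test compounds in DMSO plus agonist L165041 (300 nM final). After 17 h at 37 C, beta-lactamase FRET substrate was added; fluorescence read after 2 h at room temperature.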

[5] = qHTS assay to identify small molecule agonists of the farnesoid-X-receptor (FXR) signaling pathway - cell viability counter screen (AID 743218; active means well fitted curve in the direction sought with a large enough effect in the repeat runs; an effect the other way counts as inactive or inconclusive; further: on the % scale 0 is the no-effect control and ±100 the full control effect; nearly all actives have a fitted effect of over 45% in size)
In short: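 FXR-UAS-bla HEK 293T cells, plated 5 h at 37 C, were exposed to compounds for 16 h at 37 C. CellTiter-Glo was then added to the same wells as the bla readout; luminescence read after 30 min at room temperature.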

[6] = qHTS assay to identify small molecule antagonists of the farnesoid-X-receptor (FXR) signaling pathway - cell viability counter screen (AID 743221; active means well fitted cell-killing curve with a large enough effect in the repeat runs, not every such curve was filed as active; further: on the % scale 0 is the no-effect control and ±100 the full control effect; nearly all actives have a fitted effect of over 50% in size)
In short: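 HEK 293T FXR-bla cells, 5 h pre-incubation; compound + CDCA 50 uM final, 16 h, 37 C; beta-lactamase FRET read first, then CellTiter-Glo luminescence, 30 min RT.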

[7] = biological target: Vitamin D3 receptor (Homo sapiens) (UniProt P11473); experiment: qHTS assay to identify small molecule agonists of the vitamin D receptor (VDR) signaling pathway (AID 743222); further: on the % scale 0 is the no-effect control and ±100 the full control effect
In short: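 VDR-bla cells were plated 4 h at 37C/5% CO2, then exposed to compounds in DMSO for 16 h. After LiveBLAzer B/G FRET substrate addition and 2 h at room temperature, beta-lactamase reporter fluorescence was read.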

[8] = qHTS assay to identify small molecule agonists of the vitamin D receptor (VDR) signaling pathway - cell viability counter screen (AID 743224; active means well fitted curve in the direction sought with a large enough effect in the repeat runs; an effect the other way counts as inactive or inconclusive; further: series mostly up to about 63 µM; on the % scale 0 is the no-effect control and ±100 the full control effect; nearly all actives have a fitted effect of over 50% in size)
In short: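 VDR-bla cells were preincubated 4 h at 37C/5% CO2, then exposed to compounds for 16 h. After the 2 h room-temperature bla FRET read, CellTiter-Glo was added to the same wells and luminescence read after 30 min.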

[9] = qHTS assay to identify small molecule antagonists of the vitamin D receptor (VDR) signaling pathway - cell viability counter screen (AID 743225; active means well fitted curve in the direction sought with a large enough effect in the repeat runs; an effect the other way counts as inactive or inconclusive; further: on the % scale 0 is the no-effect control and ±100 the full control effect; nearly all actives have a fitted effect of over 50% in size)
In short: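 Viability counter screen run in the same wells as the beta-lactamase reporter assay: HEK 293T VDR-UAS-bla cells, 16 h compound exposure at 37C with 3 nM (final) 1-alpha,25-dihydroxyvitamin D3. CellTiter-Glo luminescence, 30 min, room temperature.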

[10] = qHTS assay to identify small molecule agonists of the NFkB signaling pathway (AID 1159509; active means well fitted curve in the direction sought with a large enough effect in the signal ratio in the repeat runs, not every such curve was filed as active; the % refers to the signal ratio; further: series mostly up to about 61 µM; on the % scale 0 is the no-effect control and ±100 the full control effect)
In short: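 ME-180 NFkB-bla, 2,000 cells/well, overnight plating; cpd pinned in DMSO, 5 h 37 C; B/G FRET substrate 1.5 h RT; ex 405, em 460/530 nm.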

[11] = qHTS assay to identify small molecule agonists of the NFkB signaling pathway - cell viability counter screen (AID 1159515); further: series mostly up to about 61 µM; on the % scale 0 is the no-effect control and ±100 the full control effect; nearly all actives have a fitted effect of over 55% in size
In short: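 NFkB-bla ME-180 cells, 2,000/well, were plated overnight at 37 C, 5% CO2, then exposed to compounds in DMSO for 5 hr. After the bla FRET read, CellTiter-Glo was added to the same wells; luminescence was read after 30 min at room temperature.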

[12] = qHTS assay to identify small molecule agonists of the endoplasmic reticulum stress response signaling pathway (AID 1159516; active means well fitted activation curve with a large enough effect in the signal ratio in the repeat runs, not every such curve was filed as active; the % refers to the signal ratio; further: on the % scale 0 is the no-effect control and ±100 the full control effect)
In short: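 CellSensor ESRE-bla HeLa cells, carrying a beta-lactamase reporter driven by the ER stress response element, were plated overnight and exposed to compounds for 5 hr at 37 C. Reporter activity was read as FRET substrate fluorescence after 2 hr at room temperature.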

[13] = qHTS assay to identify small molecule agonists of the endoplasmic reticulum stress response signaling pathway - cell viability counter screen (AID 1159517)
In short: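 HeLa cells carrying an ESRE-driven beta-lactamase reporter receive compound for 5 hr at 37 C. Cell viability is then gauged with CellTiter-Glo by luminescence, 30 min at room temperature.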

[14] = qHTS assay to identify small molecule antagonists of the retinoid-related orphan receptor gamma (ROR-gamma) signaling pathway - cell viability counter screen (AID 1159520; active means well fitted curve in the direction sought with a large enough effect in the repeat runs; an effect the other way counts as inactive or inconclusive)
In short: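 Cytotoxicity was read from cellular ATP (CellTiter-Glo luminescence) after 16 hr at 37 C with 1 uM doxycycline induction. The inducer was added 2 hr after compound transfer to Tet-on ROR gamma CHO cells.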

[15] = qHTS assay to identify small molecule agonists of the AP-1 signaling pathway - cell viability counter screen (AID 1159525); further: nearly all actives have a fitted effect of over 55% in size
In short: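 Luminescent ATP readout (Cell Titer Glo, 30 min RT), normalised to DMSO and tetra n-octyl ammonium bromide controls. Cells were ME-180 AP-1-bla in 0.5% dialyzed FBS Opti-MEM, with a 5 h, 37 °C compound exposure.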

[16] = qHTS assay to identify small molecule agonists of the AP-1 signaling pathway (AID 1159526); further: on the % scale 0 is the no-effect control and ±100 the full control effect
[17] = biological target: Bile acid receptor (Homo sapiens) (UniProt Q96RI1); experiment: qHTS assay to identify small molecule antagonists of the farnesoid-X-receptor (FXR) signaling pathway (AID 743217; active means well fitted inhibition curve with a large enough effect in the signal ratio in the repeat runs, not every such curve was filed as active; the % refers to the signal ratio; further: on the % scale 0 is the no-effect control and ±100 the full control effect)
In short: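 FXR-UAS-bla HEK 293T cells pre-incubated 5 h at 37 °C, then exposed to compounds with chenodeoxycholic acid (50 uM final) for 16 h at 37 °C. Beta-lactamase reporter read by LiveBLAzer B/G FRET substrate fluorescence after 2 h at room temperature.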

[18] = biological target: Vitamin D3 receptor (Homo sapiens) (UniProt P11473); experiment: qHTS assay to identify small molecule antagonists of the vitamin D receptor (VDR) signaling pathway (AID 743223; active means well fitted inhibition curve with a large enough effect in the signal ratio in the repeat runs, not every such curve was filed as active; the % refers to the signal ratio; further: on the % scale 0 is the no-effect control and ±100 the full control effect)
In short: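 Beta-lactamase reporter read-out: FRET substrate fluorescence after 2 h at room temperature, following 16 h exposure of VDR-bla cells to test compound plus 3 nM (final) 1alpha,25-dihydroxyvitamin D3 agonist at 37C.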

[19] = biological target: Bile acid receptor (Homo sapiens) (UniProt Q96RI1); experiment: qHTS assay to identify small molecule agonists of the farnesoid-X-receptor (FXR) signaling pathway (AID 743220; active means well fitted activation curve with a large enough effect in the signal ratio in the repeat runs, not every such curve was filed as active; the % refers to the signal ratio; further: on the % scale 0 is the no-effect control and ±100 the full control effect)
In short: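 Beta-lactamase reporter under UAS control in GeneBLAzer FXR HEK 293T cells (5000/well) measured with LiveBLAzer FRET substrate after 2 h at room temperature. Compound exposure lasted 16 h at 37C.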

Bile acid receptor (Homo sapiens), sequence (Q96RI1 whole entry, looked up): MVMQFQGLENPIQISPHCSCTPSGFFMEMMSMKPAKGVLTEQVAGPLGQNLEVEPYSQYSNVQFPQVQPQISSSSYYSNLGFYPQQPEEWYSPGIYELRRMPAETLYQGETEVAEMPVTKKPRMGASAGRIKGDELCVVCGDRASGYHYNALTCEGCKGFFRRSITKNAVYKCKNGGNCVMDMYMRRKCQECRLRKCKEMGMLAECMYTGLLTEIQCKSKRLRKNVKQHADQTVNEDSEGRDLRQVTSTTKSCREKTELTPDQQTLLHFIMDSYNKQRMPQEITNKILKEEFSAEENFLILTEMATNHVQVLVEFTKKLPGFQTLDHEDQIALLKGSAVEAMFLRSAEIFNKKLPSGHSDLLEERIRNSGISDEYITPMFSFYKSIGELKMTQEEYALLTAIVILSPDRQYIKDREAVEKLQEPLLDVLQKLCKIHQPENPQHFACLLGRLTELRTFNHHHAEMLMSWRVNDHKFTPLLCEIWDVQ
Peroxisome proliferator-activated receptor delta (Homo sapiens), sequence (Q03181 whole entry, looked up): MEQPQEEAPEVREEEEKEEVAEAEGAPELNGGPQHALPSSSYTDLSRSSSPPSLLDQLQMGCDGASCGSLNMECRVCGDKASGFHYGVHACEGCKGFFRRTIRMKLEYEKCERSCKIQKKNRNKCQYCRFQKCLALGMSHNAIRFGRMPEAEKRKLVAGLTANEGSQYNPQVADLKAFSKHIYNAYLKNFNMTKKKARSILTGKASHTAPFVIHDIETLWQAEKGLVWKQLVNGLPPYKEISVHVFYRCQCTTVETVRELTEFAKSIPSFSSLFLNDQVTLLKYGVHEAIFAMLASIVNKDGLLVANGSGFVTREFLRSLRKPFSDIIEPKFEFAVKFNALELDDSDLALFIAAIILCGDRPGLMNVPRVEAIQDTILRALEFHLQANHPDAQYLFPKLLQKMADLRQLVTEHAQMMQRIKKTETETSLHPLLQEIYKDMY
Vitamin D3 receptor (Homo sapiens), sequence (P11473 whole entry, looked up): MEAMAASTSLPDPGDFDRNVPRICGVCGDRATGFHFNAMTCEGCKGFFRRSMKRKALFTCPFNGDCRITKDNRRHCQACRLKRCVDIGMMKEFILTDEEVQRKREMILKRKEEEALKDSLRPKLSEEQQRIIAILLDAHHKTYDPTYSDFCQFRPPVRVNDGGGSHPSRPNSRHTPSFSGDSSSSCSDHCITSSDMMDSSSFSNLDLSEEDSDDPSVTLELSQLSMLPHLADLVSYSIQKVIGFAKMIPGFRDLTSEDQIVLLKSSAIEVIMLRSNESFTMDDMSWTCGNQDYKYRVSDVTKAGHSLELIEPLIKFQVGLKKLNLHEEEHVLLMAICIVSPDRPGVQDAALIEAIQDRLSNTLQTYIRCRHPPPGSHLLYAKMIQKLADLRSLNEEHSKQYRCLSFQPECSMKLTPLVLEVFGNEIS

Cc1cnc(C)c(C)n1
inactive: Potency [1] | Potency [2] | Potency [3] | Potency [4] | Potency [5] | Potency [6] | outcome [7] | Potency [8] | Potency [9] | outcome [10] | outcome [11] | outcome [12] | outcome [13] | Potency [14] | outcome [15] | outcome [16]

C[C@@H]1C[C@H]2[C@@H]3CCC4=CC(=O)C=C[C@]4(C)[C@@]3(F)[C@@H](O)C[C@]2(C)[C@@]1(O)C(=O)CO
inactive: Potency [1] | Potency [2] | Potency [3] | Potency [4] | Potency [6] | outcome [10] | outcome [11] | outcome [12] | outcome [13] | Potency [14] | outcome [15] | outcome [16]

CC1CC(O)CC(C)(C)C1 (stereo unspecified)
inactive: Potency [1] | Potency [2] | Potency [3] | Potency [4] | Potency [17] | Potency [6] | outcome [7] | outcome [18] | Potency [8] | Potency [9] | outcome [10] | outcome [11] | outcome [12] | outcome [13] | Potency [14] | outcome [15] | outcome [16]

C/C(=N/NC(=O)c1ccncc1)C(=O)O
inactive: Potency [1] | Potency [2] | Potency [3] | Potency [4] | Potency [5] | Potency [6] | outcome [7] | outcome [18] | Potency [8] | outcome [10] | outcome [11] | outcome [12] | outcome [13] | Potency [14] | outcome [15] | outcome [16]

O=C(O)c1snc(Cl)c1Cl
inactive: Potency [1] | Potency [2] | Potency [3] | Potency [4] | Potency [17] | Potency [5] | Potency [19] | Potency [6] | outcome [7] | outcome [18] | Potency [8] | Potency [9] | outcome [10] | outcome [11] | outcome [12] | outcome [13] | Potency [14] | outcome [15] | outcome [16]

CCCCCCOC(=O)CCCCCCCC(=O)OCCCCCC
inactive: Potency [1] | Potency [2] | Potency [3] | Potency [4] | Potency [6] | outcome [7] | outcome [18] | Potency [8] | outcome [10] | outcome [11] | outcome [12] | outcome [13] | Potency [14] | outcome [15] | outcome [16]

O=C(O)Cc1ccc(-c2ccccc2)cc1
inactive: Potency [1] | Potency [2] | Potency [3] | Potency [4] | Potency [5] | Potency [6] | outcome [7] | outcome [18] | Potency [8] | Potency [9] | outcome [10] | outcome [11] | outcome [12] | outcome [13] | Potency [14] | outcome [15] | outcome [16]

CC(=O)OCC(=O)[C@@]12OC(C)(C)O[C@@H]1C[C@H]1[C@@H]3C[C@H](F)C4=CC(=O)C=C[C@]4(C)[C@@]3(F)[C@@H](O)C[C@@]12C
inactive: Potency [1] | Potency [2] | Potency [3] | Potency [4] | Potency [5] | Potency [6] | outcome [7] | Potency [8] | Potency [9] | outcome [10] | outcome [11] | outcome [12] | outcome [13] | Potency [14] | outcome [15] | outcome [16]

CC1CN(c2cc3c(cc2F)c(=O)c(C(=O)O)cn3-c2ccc(F)cc2F)CCN1 (stereo unspecified)
inactive: activity change, negative = cytotoxicity [1] -0.433% [at 5.95 µM] | activation [2] 3.73% [at 5.95 µM] | viability change, negative = cytotoxic [3] 12.1% [at 6.26 µM] | ratio activity, negative = inhibition [4] 1.55% [at 6.26 µM] | viability change, negative = cytotoxic [5] 19.1% [at 5.95 µM] | activity change, negative = cytotoxicity [6] -0.0684% [at 5.95 µM] | activation [7] 5.04% [at 6.01 µM] | activity change, negative = inhibition [18] 0.481% [at 6.95 µM] | activity change, negative = cytotoxicity [8] -0.741% [at 5.95 µM] | viability change, negative = cytotoxic [9] 9.78% [at 6.95 µM] | activation [10] 0.411% [at 6.95 µM] | activity, negative = cytotoxic [11] 3.41% [at 6.95 µM] | activation [12] -0.328% [at 6.95 µM] | activity change, negative = cytotoxicity [13] 10.1% [at 6.95 µM] | activity, negative = cytotoxicity [14] 3.27% [at 8.39 µM] | viability change, negative = cytotoxic [15] -6.8% [at 6.97 µM] | activation [16] 2.03% [at 6.97 µM]

CC(CCO)CCc1ccccc1 (stereo unspecified)
inactive: Potency [1] | Potency [2] | Potency [3] | Potency [4] | Potency [17] | Potency [5] | Potency [19] | Potency [6] | outcome [7] | outcome [18] | Potency [8] | Potency [9] | outcome [10] | outcome [11] | outcome [12] | outcome [13] | Potency [14] | outcome [15] | outcome [16]

CCC(Cc1ccccc1)(C(=O)c1ccc(N2CCOCC2)cc1)N(C)C (stereo unspecified)
inactive: Potency [1] | Potency [2] | Potency [3] | Potency [4] | Potency [19] | Potency [6] | outcome [7] | outcome [10] | outcome [11] | outcome [12] | outcome [13] | Potency [14] | outcome [15] | outcome [16]

OCCSc1ccccc1
inactive: Potency [1] | Potency [2] | Potency [3] | Potency [4] | Potency [5] | Potency [6] | outcome [18] | Potency [8] | Potency [9] | outcome [10] | outcome [11] | outcome [12] | outcome [13] | Potency [14] | outcome [15] | outcome [16]

CC(C)C(OC(=O)c1ccccc1)C(C)(C)COC(=O)c1ccccc1 (stereo unspecified)
inactive: Potency [1] | Potency [2] | Potency [3] | Potency [4] | Potency [5] | Potency [6] | outcome [18] | Potency [9] | outcome [10] | outcome [11] | outcome [12] | outcome [13] | Potency [14] | outcome [15] | outcome [16]

CC1=C(C=O)C(C)(C)CCC1
inactive: Potency [1] | Potency [2] | Potency [3] | Potency [4] | Potency [5] | Potency [19] | Potency [6] | outcome [7] | Potency [8] | Potency [9] | outcome [10] | outcome [11] | outcome [12] | outcome [13] | Potency [14] | outcome [15] | outcome [16]

CC(C)(O)c1ccccc1CC[C@@H](SCC1(CC(=O)O)CC1)c1cccc(/C=C/c2ccc3ccc(Cl)cc3n2)c1
inactive: Potency [1] | Potency [2] | Potency [3] | Potency [4] | Potency [17] | Potency [5] | Potency [19] | Potency [6] | outcome [7] | Potency [8] | Potency [9] | outcome [10] | outcome [11] | outcome [12] | outcome [13] | Potency [14] | outcome [15] | outcome [16]

Cc1ccccc1N1C(=O)c2cc(S(N)(=O)=O)c(Cl)cc2NC1C (stereo unspecified)
inactive: Potency [1] | Potency [2] | Potency [3] | Potency [4] | Potency [17] | Potency [5] | Potency [19] | Potency [6] | Potency [8] | Potency [9] | outcome [10] | outcome [11] | outcome [12] | outcome [13] | Potency [14] | outcome [15] | outcome [16]
